Source: PubChem (National Center for Advancing Translational Sciences (NCATS))
IP6K1 inhibitor: inhibitors of human IP6K1; activity change, % (series mostly up to about 58 µM); Q92551; hit rate 0.81% among 140,000; IP6K1 kinase, ADP-Glo luminescence, 2 h; hits give low values; AID 1645851; in the data active = activity change below about -25%; note: % is set by controls: 0 for no effect and ±100 for the full control effect
Target sequence (Q92551 whole entry, looked up): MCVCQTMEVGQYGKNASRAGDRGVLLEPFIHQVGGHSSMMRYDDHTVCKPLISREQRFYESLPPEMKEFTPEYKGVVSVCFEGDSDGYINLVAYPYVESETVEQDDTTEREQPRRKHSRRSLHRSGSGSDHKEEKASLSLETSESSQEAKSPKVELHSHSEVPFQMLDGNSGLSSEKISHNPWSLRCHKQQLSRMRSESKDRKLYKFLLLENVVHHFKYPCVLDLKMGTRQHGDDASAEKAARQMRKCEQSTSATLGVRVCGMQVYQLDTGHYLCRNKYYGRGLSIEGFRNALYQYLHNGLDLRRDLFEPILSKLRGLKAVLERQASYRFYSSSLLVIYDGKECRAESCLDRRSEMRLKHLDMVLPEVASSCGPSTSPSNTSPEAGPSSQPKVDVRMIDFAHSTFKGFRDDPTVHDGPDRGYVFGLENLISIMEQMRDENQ
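ADP-Glo luminescence measures ADP made by human IP6K1 during a 2 h RT reaction with ATP/IP6 (mix at 1.3 mM/130 uM); top library doses 57.5 and 19.1 uM final.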
KDM5B inh: KDM5B demethylase inhibition; Q9UGL1; KDM5B demethylase, FDH-coupled NADH fluorescence (FDH is formaldehyde dehydrogenase); Potency, µM (top dose mostly 57.7 µM), usual class: inhibitors; hit rate 2.6% among 220,000; AID 1347165; active = well fitted inhibition curve with a large enough effect; inconclusive = small, poorly fitted or top-dose-only effect; inactive = no such curve, though single readings can be large or run the other way; note: potency is the fitted concentration of half-maximal effect; 0% is about no effect; nearly all actives have a fitted effect of over 70% in size
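Here, H3K4me3 peptide (12.5 µM in substrate mix) is demethylated by KDM5BΔAP, 200 nM final, after 10 min compound exposure. Formaldehyde product is coupled through FDH (0.25 U/mL in mix) to NADH fluorescence; 30-min ΔRFU feeds dose-response curves.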
* marks the source's active call; other numbers are inactive results; i = inactive; ? = inconclusive; nt = no result given. The list is not random: actives were taken first. Their share in the collection is about 2.7%.

SMILES | IP6K1 inhibitor | KDM5B inh
O=C(NC1CC1)c1ccccc1NS(=O)(=O)c1ccc(Cl)cc1C(F)(F)F | nt | i
Cc1noc(-c2cccs2)c1C(=O)NCCc1cccs1 | -12 | ?
Cn1cc(-c2cn(C)c(=O)n3cc(CNc4ccccc4)nc23)cn1 | -8 | i
COc1cccc(-c2ccnc3nc(CC(C)C)nn23)c1 | -3 | 25µM*
ClCc1coc(-c2ccc(Cl)cc2)n1 | nt | i
CC(C)(C)CC(=O)N1CCN2C(=O)c3cc(-c4cccc(C(F)(F)F)c4)ccc3NC(=O)[C@H]2C1 | -5 | i
CCOCC1(C)COc2ccc(C(=O)NCCc3ccccc3)cc2N1 (stereo unspecified) | -10 | 40µM*
CCCNC(=O)N1CCCCCC1CN1CCCC1 (stereo unspecified) | -14 | 25µM*
O=C(c1ccccn1)N1CC2CC(C1)[C@H]1CCCC(=O)N1C2 (stereo partly specified) | 12 | i
COC(=O)Cc1csc(NC(=O)Cc2c(C)c3cc(Cl)c(O)cc3oc2=O)n1 | nt | i
c1cc(Cn2ccc3c(N4CCOCC4)nc(-c4cn[nH]c4)cc32)ccn1 | 3 | ?
CCCCC(=O)N1CCC(c2nc3ccccc3o2)CC1 | nt | i
Cn1cnc2cc(-c3ccccc3)cc(C(=O)NCc3cccnc3)c21 | -1 | 32µM*
Cc1ccccc1OCC(=O)N1CCc2nc3cc[nH]n3c(=O)c2C1 | 8 | ?
O=C(Oc1cccc2cccnc12)c1ccccc1 | 32 | nt
CN1C(=O)C(c2ccccc2)CC12CCN(C(=O)CN1CCCC1)CC2 (stereo unspecified) | 2 | 25µM*
CCc1nc2c(NC(=O)c3ccc(F)c(Cl)c3)cccn2n1 | 14 | 25µM*
COc1cccc(NC(=O)NC[C@@H]2C=C(C)[C@H](CC(=O)N3CCN(c4ccccn4)CC3)C[C@H]2C(C)C)c1 | 5 | 32µM*
Cc1[nH]c2ccccc2c1C(=O)C(C)Oc1ccc(Cl)c2ccccc12 (stereo unspecified) | nt | i
CCOCCNC(=O)C1CCCCN1Cc1ccc(-c2cccs2)cc1 (stereo unspecified) | -9 | nt
COc1cccc(-c2ccnc(-c3nnc(C)n3C3CCCCC3)c2)c1 | 14 | i
COC(=O)C1(NC(=O)COc2ccc(Cl)cc2Cl)CCCCC1 | nt | i
CCOC(=O)C[C@@H]1C[C@@H](C(C)C)[C@H](CNS(=O)(=O)c2ccc(OC)cc2)C=C1C | -6 | ?
CCOc1ccc(NC(=O)CSC2=Nc3ccccc3C3=NC(CC(=O)NCc4ccco4)C(=O)N23)cc1 (stereo unspecified) | 2 | ?
OCC1CN(c2ncccn2)CC12CCN(Cc1cccc3[nH]ccc13)CC2 (stereo unspecified) | 1 | 32µM*
SMILES | IP6K1 inhibitor | KDM5B inh
CCNc1ncnc2sc3c(c12)CCN(Cc1cccnc1)C3 | -3 | ?
COCCNc1ncc(-c2ccc([S+](C)(=O)[O-])cc2)c2c1OCC2 | 2 | 32µM*
COc1cc(-c2onc(C)c2C(=O)NC2Cc3ccccc3C2)cc(OC)c1OC | 16 | 32µM*
CCC(NC(=O)c1cc(OC)ccc1OC1CCN(C(C)=O)CC1)c1ccncc1 (stereo unspecified) | 4 | ?
CCCCCCCCCC(=O)Nc1ccc(C)c(C)c1 | nt | i
COc1ccccc1C1CNC(=O)c2nc(-c3cc(C(C)(C)C)[nH]n3)[nH]c2C1 (stereo unspecified) | 7 | i
O=C(c1ccc(=O)[nH]c1)N1CCC(C(=O)N2CCc3c(nc4cc(-c5ccccc5)[nH]n4c3=O)C2)CC1 | 7 | ?
CN(C)Cc1nnc(C2CCN(C(=O)c3nc(N)nc4c3CCCC4)CC2)n1C | 1 | 25µM*
CN(Cc1ccccc1)c1ncc2c(n1)CC(C)(C)CC2NC1CCOCC1 (stereo unspecified) | -1 | ?
COc1ccccc1NC(=O)c1cnc2ccccc2n1 | nt | i
CCc1noc(-c2cccn3c(CNC(=O)COc4cccc(C)c4)nnc23)n1 | 10 | ?
CSc1ccc(-c2cccc(CN3CCC(N[S+](=O)([O-])c4ccccc4)CC3)c2)cc1 | -21 | nt
Cc1nn(-c2cccc(Br)c2)c(C)c1[C@@H]1C=C[C@@H](NC(=O)CC(C)(C)CC(=O)O)C1 | 9 | i
COc1ccc(F)cc1-c1cccc(C(=O)NCCNC(=O)Cc2cccc(Cl)c2)c1 | -13 | nt
CN(C)C[C@@H]1CN(c2ncccn2)C[C@H]1NC(=O)c1cc2ccccc2[nH]1 | 19 | 28µM*
O=C(NCc1ccnc2[nH]ccc12)c1cccc2[nH]ccc12 | 16 | ?
Cc1c(Cl)cccc1NC(=O)C(C)NS(=O)(=O)c1ccc2c(c1)CCN2C(=O)N1CCCC1 (stereo unspecified) | nt | i
COc1ccc(OC)c2sc(N3CCN(C(C)=O)CC3)nc12 | nt | i
C[C@@H](NC(=O)c1nc2ccccc2[nH]1)c1onc(-c2ccc(F)cc2)c1C(=O)O | 7 | 35µM*
O=C(Nc1ccc(Cl)cc1Cl)c1ccn2cncc2c1 | 0 | 35µM*
CCc1noc(-c2ccn3c(CNC(=O)c4cc(C)ccc4C)nnc3c2)n1 | -1 | 25µM*
